{"source": "PubChem BioAssay AID431", "about": "(Sanford-Burnham Center for Chemical Genomics, 2006)", "note": "The campaign covered roughly 63,000 compounds. About 1,100 (1.7%) were called active. The sample as a whole holds a higher share of actives than the screen did. Measured potencies and affinities stand elsewhere. A number with no mark means an inactive call.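 How the source made its calls: active means compounds whose percent cytotoxicity in the single-dose primary screen, scaled between solvent and toxic-drug controls, exceeds 50; inactive means the rest.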", "data": [{"test": "viability loss of HPDE-C7K cells – cell-based, fluorescence, HTS, primary screen (AID 431);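 further: 0% = DMSO solvent wells and 100% = doxorubicin-treated wells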", "settings": "HPDE-C7K KRASV12 cells, Alamar Blue viability, 48 h; at 10 µM; hits give high values", "values": [{"smiles": "COc1ccc2nc3sc(C(=O)NCc4cccs4)c(N)c3cc2c1", "cytotoxicity": "5.5%"}, {"smiles": "Nc1nonc1C(=O)NCCNC(=O)c1ccccc1F", "cytotoxicity": "2.3%"}, {"smiles": "Cc1ccc2c(COn3nnc4ccc(S(=O)(=O)N(C)C)cc43)cc(=O)oc2c1C", "cytotoxicity": "2.9%"}, {"smiles": "CCOc1ccc(-c2[nH]ncc2Oc2ccccc2OCC)c(O)c1", "cytotoxicity": "55.7% (active)"}, {"smiles": "CCOC(=O)Nc1ccc2c(c1)N(C(=O)CCN1CCOCC1)c1ccccc1S2=O", "note": "(centres undefined)", "cytotoxicity": "69.3% (active)"}, {"smiles": "CCc1oc(C(=O)O)cc1CN(CC)CC", "cytotoxicity": "-3.6%"}, {"smiles": "COC(=O)c1ccc(Oc2cc(C)nc(SC)n2)cc1", "cytotoxicity": "53.4% (active)"}, {"smiles": "Cc1noc(/C=C/NCc2cccnc2)c1S(=O)(=O)N(C)CC(=O)N1CCc2ccccc21", "cytotoxicity": "2.4%"}, {"smiles": "Nc1c(C(=O)NCCN2CCOCC2)c2nc3ccccc3nc2n1-c1ccccc1", "cytotoxicity": "-0.8%"}, {"smiles": "CCCCOc1ccccc1-c1cc(C(=O)O)[nH]n1", "cytotoxicity": "-9.2%"}, {"smiles": "CCCOc1c(OC)cccc1C1CC(=O)Nc2cc3c(cc21)OCO3", "note": "(centres undefined)", "cytotoxicity": "9.6%"}, {"smiles": "CCOC(=O)N1CCN(Cc2nc3c(c(=O)[nH]c(=O)n3C)n2CCCc2ccccc2)CC1", "cytotoxicity": "-0.5%"}, {"smiles": "CCNc1ccc2c(Cl)cc(=O)oc2c1", "cytotoxicity": "6.3%"}, {"smiles": "O=C(c1ccco1)N1CCN(C(=O)N2c3ccccc3Sc3ccccc32)CC1", "cytotoxicity": "74.4% (active)"}, {"smiles": "Cc1ccc(-n2c(SCC(=O)Nc3ccc4c(c3)OCO4)nnc2-c2ccoc2C)cc1", "cytotoxicity": "17%"}, {"smiles": "COc1ccccc1-c1cc(C(=O)Nc2cc(C)on2)no1", "cytotoxicity": "6.8%"}, {"smiles": "COc1ccccc1N1CCN(C(=O)C2CCN(S(=O)(=O)c3ccc(Cl)cc3)CC2)CC1", "cytotoxicity": "-11.9%"}, {"smiles": "Cc1nc(SCc2cccc(F)c2)[nH]c(=O)c1C#N", "cytotoxicity": "-15.2%"}, {"smiles": "CC(C)Oc1ccccc1C1CC(=O)Nc2cc3c(cc21)OCO3", "note": "(centres undefined)", "cytotoxicity": "42.7%"}, {"smiles": "O=C(CN1CCN(C(=O)c2ccccc2F)CC1)Nc1ccc(Br)cc1", "cytotoxicity": "-5.9%"}, {"smiles": "COC(=O)COc1ccc(NC(=O)C2CCCO2)cc1", "note": "(centres undefined)", "cytotoxicity": "-3%"}, {"smiles": "COC(=O)Nc1ccc(Oc2ccccc2)cc1", "cytotoxicity": "-4.1%"}, {"smiles": "Clc1ccc(OCc2nc(-c3ccccn3)n[nH]2)cc1", "cytotoxicity": "47.8%"}, {"smiles": "CN(C)CCCNC(=O)CCC1CCCCC1", "cytotoxicity": "1.5%"}, {"smiles": "CC(C)C(=O)N1CCc2cc(-c3csc(N)n3)ccc21", "cytotoxicity": "-1%"}, {"smiles": "O=C(c1cccc(COc2ccc(Cl)cc2Cl)c1)N1CCN(c2ccccn2)CC1", "cytotoxicity": "99% (active)"}, {"smiles": "Cc1cccc(N(CC(=O)NCc2ccccc2)C(=O)Cn2nnc(-c3ccc(C)o3)n2)c1", "cytotoxicity": "-14.9%"}, {"smiles": "COc1ccc(N(C(=O)c2cccc(OC)c2OC)C2C=CS(=O)(=O)C2)cc1", "note": "(centres undefined)", "cytotoxicity": "-2.9%"}, {"smiles": "COc1cccc(C(=O)Nc2nnc(-c3cccs3)o2)c1", "cytotoxicity": "15.6%"}, {"smiles": "CCOC(=O)c1sc(NC(=O)c2ccco2)nc1C", "cytotoxicity": "5.9%"}, {"smiles": "CCOC(=O)Cc1csc(NC(=O)CSc2ncnc3c2cnn3-c2ccccc2Cl)n1", "cytotoxicity": "50% (active)"}, {"smiles": "COc1cccc(OCc2nc3ccccc3[nH]2)c1", "cytotoxicity": "10.6%"}, {"smiles": "CCOC(=O)c1ccc(-n2c(N)c(C(=O)NCc3ccco3)sc2=S)cc1", "cytotoxicity": "10.8%"}, {"smiles": "CCc1nc(NCC2CCCO2)c2oc3ccccc3c2n1", "note": "(centres undefined)", "cytotoxicity": "-29.3%"}, {"smiles": "CC1(C(=O)NC2CCCC2)CCC(=O)N1CCC1=CCCCC1", "note": "(centres undefined)", "cytotoxicity": "-21.1%"}, {"smiles": "O=C(N1CCOCC1)N1CCN(S(=O)(=O)N2CCOCC2)CC1", "cytotoxicity": "-4.2%"}, {"smiles": "CC1CCCCN1CC(=O)Nc1sc2c(c1C#N)CCC2", "note": "(centres undefined)", "cytotoxicity": "-11.1%"}, {"smiles": "CC(=O)NC1CCN(C(=O)N2CCCC2)CC1", "cytotoxicity": "7.7%"}, {"smiles": "CCCc1nc(NC2CCCCC2)c(C#N)c2c1COC(C)(C)C2", "cytotoxicity": "-33.6%"}, {"smiles": "OCCSc1nc(-c2cccnc2)nc2ccccc12", "cytotoxicity": "2.2%"}, {"smiles": "CCOc1cccc(-c2nnc3sc(COc4ccc(Cl)cc4)nn23)c1", "cytotoxicity": "24.5%"}, {"smiles": "Nc1ccc(-n2c(N)c(C(=O)NCc3ccc4c(c3)OCO4)c3nc4ccccc4nc32)cc1", "cytotoxicity": "35.9%"}, {"smiles": "Cc1cc(C)c(S(=O)(=O)Nc2ccc(O)cc2)cc1C", "cytotoxicity": "13%"}, {"smiles": "CC(=O)N1CCc2cc(S(=O)(=O)NC(CC(C)C)C(=O)Nc3ccc4c(c3)OCCO4)ccc21", "note": "(centres undefined)", "cytotoxicity": "7.7%"}, {"smiles": "COc1cccc(Nc2nc(-c3sc(N)nc3C)cs2)c1", "cytotoxicity": "60.7% (active)"}, {"smiles": "Cc1cc(-c2ccccc2)nc(=O)[nH]1", "cytotoxicity": "-3%"}, {"smiles": "c1cnc(NCCNc2ncccn2)nc1", "cytotoxicity": "-5.3%"}, {"smiles": "COC(=O)c1ccc(C)c(NS(=O)(=O)c2ccc(OC)cc2)c1", "cytotoxicity": "65.2% (active)"}, {"smiles": "Cc1ccc(C(=O)NCc2ccco2)cc1S(=O)(=O)N1CCCCC1", "cytotoxicity": "-20.4%"}, {"smiles": "CCCCOC(=O)Nc1ccccc1C(N)=O", "cytotoxicity": "-5.7%"}, {"smiles": "CC(c1ccco1)N(C(=O)C12CC3CC(CC(C3)C1)C2)c1ccccn1", "note": "(centres undefined)", "cytotoxicity": "-19.3%"}, {"smiles": "CCc1nnc(NC(=O)CSc2nnc(-c3ccccc3O)n2-c2ccc(C)cc2)s1", "cytotoxicity": "-7.5%"}, {"smiles": "Cc1noc(C)c1COC(=O)CCc1nc2ccccc2s1", "cytotoxicity": "-2.7%"}, {"smiles": "Clc1ccc(OCCn2ccnc2)c(Cl)c1", "cytotoxicity": "-10.5%"}, {"smiles": "Cc1ccc2[nH]c3c(c2c1)CN(C(=O)CN1CCN(c2ccccc2F)CC1)CC3", "cytotoxicity": "22.5%"}, {"smiles": "O=C(CSc1nc(-c2ccc(F)cc2)cs1)NC(=O)NCc1ccco1", "cytotoxicity": "1%"}, {"smiles": "CCOC(=O)c1ccc(Oc2nc(NC)nc(SC)n2)cc1", "cytotoxicity": "-5.1%"}, {"smiles": "COC(=O)CSc1nnc(SCc2ccccc2)s1", "cytotoxicity": "-19.9%"}, {"smiles": "CCOC(=O)C1=C(C)NC(SCc2cc(=O)[nH][nH]2)=C(C#N)C1c1cccs1", "note": "(centres undefined)", "cytotoxicity": "41.8%"}, {"smiles": "CCOC(=O)CSc1nc2ccccc2c(=O)n1Cc1ccco1", "cytotoxicity": "-3%"}, {"smiles": "COc1ccccc1-n1c(=O)oc2ccc(Cl)cc2c1=O", "cytotoxicity": "53.6% (active)"}, {"smiles": "COc1cccc2[nH]c3c(N4CCN(Cc5ccc6c(c5)OCO6)CC4)ncnc3c12", "cytotoxicity": "44.8%"}, {"smiles": "O=C1CC(N2CCN(c3ccc(F)cc3)CC2)C(=O)N1Cc1cccs1", "note": "(centres undefined)", "cytotoxicity": "-7.6%"}, {"smiles": "C=CCn1c(N)c(C(=O)OC(C)CC)c2nc3ccccc3nc21", "note": "(centres undefined)", "cytotoxicity": "24.5%"}]}]}
